In PubChem BioAssay AID720517 (National Center for Advancing Translational Sciences (NCATS), 2013):
Results filed as inconclusive are left out. Values without a mark were called inactive. Calls follow the shape of the dose curve; as a rule, active = well fitted activation curve with a large enough effect; inconclusive = small, poorly fitted or top-dose-only effect; inactive = flat fitted curve, though single readings scatter.

experiment: qHTS for Inhibitors of Cell Surface uPA Generation: FP59 Counterscreen for Cherry-picked Compounds; settings: FP59 anthrax toxin cytotoxicity counterscreen, cells; series mostly up to 115 µM; activity (protection from FP59): at the top concentration; also: 0% is about no effect

| Compound | activity (protection from FP59) [%] |
| --- | --- |
| COc1ccc(CNC(=O)C2(CC3CC(c4ccccc4)=NO3)CCNCC2)cc1 (centres undefined) | -1.45 |
| Cn1c(=O)c2c(ncn2CCO)n(C)c1=O | -0.875 |
| COc1cc(N/C(N)=N/c2nc(C)cc(C)n2)cc(OC)c1 | -1.6 |
| COc1cc(C2/C(=C(\O)c3ccc4c(c3)CC(C)O4)C(=O)C(=O)N2CC2CCCO2)cc(OC)c1OC (centres undefined) | -1.41 |
| Cc1nn(CC(=O)OCC(=O)NC(C)c2ccccc2)c(C)c1[N+](=O)[O-] (centres undefined) | 0.0139 |
| Cc1cc(=O)[nH]c(=S)[nH]1 | -1.48 |
| CCN(CC(=O)NCc1ccc(F)cc1)CC(=O)Nc1ccccc1-c1ccccc1 | 1.67 |
| CCN(CC)c1c([N+](=O)[O-])c(=O)sc2ccccc12 | -1.13 |
| CC1CC(=O)Nc2ccccc2N1C(=O)Cn1cnc2ccc(Br)cc2c1=O (centres undefined) | -1.21 |
| CC(C)N1CCc2c(sc(NC(=O)CCc3ccccc3)c2C(N)=O)C1 | -1.46 |
| C=CCOC(=O)C1=C[C@H](c2ccc(C(F)(F)F)cc2)[C@@H](CCCO)[C@H](OCC)O1 | 1.86 |
| CNC(=O)[C@@H]1CCC(=O)N1 | -1.3 |
| Cc1cc2c(cc1S(=O)(=O)Nc1ccc(F)cc1)n(C)c(=O)c(=O)n2C | -0.932 |
| Cc1[nH]c(=O)[nH]c(=O)c1S(=O)(=O)N1CCCc2ccccc21 | -1.55 |
| CC(/C=C1\SC(=S)N(CCCC(=O)Nc2ccc(C(=O)O)cc2)C1=O)=C\c1ccccc1 | -0.862 |
| COCCOC(=O)C1=C(C)NC(=O)NC1c1cccc2ccccc12 (centres undefined) | -1.34 |
| O=C(Nc1cccc(NC(=O)c2ccc(F)cc2)c1)c1ccc(F)cc1 | -1.25 |
| c1csc(CN2CCOCC2)c1 | -1.39 |
| Cc1ccc(N=C2SCCCN2C(=O)c2cccc(N3C(=O)CCC3=O)c2)cc1Cl | -1.37 |
| Cc1ccc2nc(Nc3ccc(Cl)cc3)c3nncn3c2c1 | -1.11 |

| Compound | activity (protection from FP59) [%] |
| --- | --- |
| COc1ccc(NS(=O)(=O)c2cc3c(cc2C)NC(=O)CO3)c(OC)c1 | -1.42 |
| COc1ccc(C(=O)CC(=O)C(=O)Nc2ccccc2)cc1 | -1.24 |
| COc1ccc(C2=C/C(=C\c3ccccc3OC(C)=O)C(=O)O2)cc1 | 3.33 |
| COC(=O)CCNS(=O)(=O)c1ccc2nsnc2c1 | -1.4 |
| CCCNC(=O)C1CCC(CNS(=O)(=O)c2ccc3c(c2)CC(C)N3C(C)=O)CC1 (centres undefined) | -1.46 |
| O=C(CN1C(=O)CSCC1=O)NCc1ccc(F)cc1 | -1.32 |
| O=C(NCCc1cn2ccsc2n1)c1cccs1 | -1.28 |
| COc1ccccc1NC(=O)Cn1nnc(-c2ccccc2NC(=O)c2cc3ccccc3oc2=O)n1 | -1.55 |
| CCOc1ccc(OCC)c(NC(=O)c2ccc(CNc3c(N4CCCC4)c(=O)c3=O)cc2)c1 | -1.24 |
| CCCCCOC(=O)C1=C(C)NC(=O)NC1c1ccccc1 (centres undefined) | -0.939 |
| O=C(O)c1ccc(-n2nnnc2SCc2cccc(Br)c2)cc1 | -1.51 |
| COc1cc(CN2CCNC(=O)C2CC(=O)NCCCC2CCCC2)cc(OC)c1 (centres undefined) | -1.23 |
| CCc1nccn1CCC(=O)N1CCc2c([nH]c3ccccc23)C1CC(C)C (centres undefined) | -1.32 |
| O=C(NCC1CCCO1)c1c(O)c2cccc3c2n(c1=O)CCC3 (centres undefined) | -0.908 |
| COCCNS(=O)(=O)c1cc(OC)c(C)cc1C | -1.25 |
| CCOC(=O)Oc1c(OC)cc(C(=O)O[C@@H]2C[C@@H]3CN4CCc5c([nH]c6cc(OC)ccc56)[C@H]4C[C@@H]3[C@H](C(=O)OC)[C@H]2OC)cc1OC | 2.97 |
| Cc1ccc(S(=O)(=O)N2CCN(C(=O)c3n[nH]c(=O)c4ccccc34)CC2)cc1 | -1.23 |
| COc1ccc(OC)c(S(=O)(=O)N2CCN(Cc3ccccc3)CC2)c1 | -1.16 |
| CCCS(=O)(=O)c1ccc(COC(=O)Cc2ccc([N+](=O)[O-])cc2)cc1 | -0.901 |
